Reference: PubChem BioAssay AID538 (PCMD, 2006)
Screen size: about 62,000 compounds; about 100 (0.16%) were called active.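 The calls were made as follows: active = inhibition above 20% in each of the two 10-compound mixture wells holding the compound; inactive = the rest.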 For the sample, actives were picked, then their nearest neighbours and some compounds at random.

Each molecule was assayed against Complement C1s subcomponent (Homo sapiens) (UniProt P09871) (assay: complement C1s protease inhibitors, primary screen, biochemical, 10-compound mixtures (AID 538;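 also: 0% = enzyme wells lacking compound mixture and 100% = no-enzyme blank wells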)). Conditions: purified C1s, fluorogenic AMC substrate, pooled mixtures; screened at 5 µM (by protocol).
Complement C1s subcomponent (Homo sapiens), sequence (P09871 16-437 limits assumed): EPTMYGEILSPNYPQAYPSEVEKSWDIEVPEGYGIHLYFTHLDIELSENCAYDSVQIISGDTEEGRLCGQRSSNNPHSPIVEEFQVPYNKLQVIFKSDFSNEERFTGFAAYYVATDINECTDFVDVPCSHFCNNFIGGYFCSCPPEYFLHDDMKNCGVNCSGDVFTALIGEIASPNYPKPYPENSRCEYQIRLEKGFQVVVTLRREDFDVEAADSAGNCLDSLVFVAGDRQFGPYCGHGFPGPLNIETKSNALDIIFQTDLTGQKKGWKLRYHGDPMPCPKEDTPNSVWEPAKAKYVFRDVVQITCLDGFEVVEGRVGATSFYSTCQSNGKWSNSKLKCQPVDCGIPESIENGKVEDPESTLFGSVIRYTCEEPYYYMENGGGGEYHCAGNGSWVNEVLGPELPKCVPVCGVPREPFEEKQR
Complement C1s subcomponent (Homo sapiens), sequence (P09871 438-688 limits assumed): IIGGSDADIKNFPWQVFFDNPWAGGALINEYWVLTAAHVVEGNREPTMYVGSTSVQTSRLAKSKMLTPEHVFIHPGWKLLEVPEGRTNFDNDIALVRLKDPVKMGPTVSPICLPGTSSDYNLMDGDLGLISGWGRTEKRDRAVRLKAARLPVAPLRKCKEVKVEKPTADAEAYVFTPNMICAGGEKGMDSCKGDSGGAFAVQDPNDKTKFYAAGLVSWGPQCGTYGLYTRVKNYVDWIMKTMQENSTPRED

Mean inhibition % of two 10-compound mixtures (active compounds read high), inactive:
COc1ccccc1N(C(=O)Cn1nnc2ccccc21)C(C(=O)NCc1ccco1)c1ccc(C)o1 (stereo not drawn) 8.72%
COCc1nc2ccccc2n1Cc1ccccc1Br -10.1%
CC(C)c1cc(C(=O)O)on1 -17.9%
CCOC(=O)Cc1csc(NC(=O)CSc2nc(C)cc(=O)[nH]2)n1 -2.67%
CCCC(C(=O)N1CCOCC1)N1C(=O)C2C3C=CC(C3)C2C1=O (stereo not drawn) -8.34%
C#CC(C)(C)NC(=O)CSc1nc2c(c(=O)n(C)c(=O)n2C)n1CCCC 1.95%
CCOC(=O)c1nnn(-c2nc(OC)nc(N(C)C)n2)c1-c1ccccc1 -30.1%
CCOC(=O)C1C(=O)OC2(CCCC2)C1C(=O)OCC (stereo not drawn) 0.585%
COc1ccc(S(=O)(=O)Nc2c(C)n(C)n(-c3ccccc3)c2=O)cc1 -40.7%
Cc1ccc(NC(=O)N2CCC(C(=O)NCc3ccc(F)cc3)CC2)cc1 26.6%
CC(C)C(NC(=O)c1cccc(S(=O)(=O)N2CCOCC2)c1)C(=O)NCCc1ccccn1 (stereo not drawn) -12.8%
Cc1cc(C)c(C#N)c(SCc2ccccc2C(=O)O)n1 -0.765%
CCCCSc1nnc(-c2ccc(NC(=O)CC)cc2)n1C 10.2%
COCCNC(=O)C(c1ccc(C)o1)N(Cc1ccccc1)C(=O)Cn1nnc2ccccc21 (stereo not drawn) -0.43%
Oc1ccc(Cl)cc1/C=N/c1nc2ccccc2[nH]1 5.15%
CC(NC(=O)c1cc(-c2ccccc2)on1)c1ccccc1 (stereo not drawn) -25.3%
CCCCn1c(SCC(=O)NCC2CCCO2)nc2ccc(N3CCOCC3)cc2c1=O (stereo not drawn) -11%
COc1ccccc1Nc1nc(N)nc(CN(C)C2CCCCC2)n1 -40.1%
COc1ccc(S(=O)(=O)Nc2ccc(S(=O)(=O)N3CCCCC3)cc2)cc1OC -2.79%
Cc1nc(Nc2ccc3c(c2)OCCO3)c2nnn(Cc3ccccc3Cl)c2n1 -7.66%
CCOc1ccc(-c2nnn(CC(=O)N3CCN(c4ccc(F)cc4)CC3)n2)cc1OCC -19.4%
CCOC(=O)C(CCOc1cccc(CC)c1)C(=O)OCC -10.1%
CN1CCCc2cc(C#N)c(=O)[nH]c21 -74.4%
COc1ccc(C)cc1-n1nnnc1SCC(=O)c1cc(C)n(Cc2ccco2)c1C 11.7%
O=C(CCc1ccccc1)Nc1ccc(NC(=O)C2CC2)nc1 3.19%
Cc1cc(NC(=O)COn2nnc3ccccc32)no1 0.88%
C=CCn1c(SCc2csc(C)n2)nc2scc(-c3ccc(C)o3)c2c1=O -5.96%
COc1c(Br)cc2c(C)c(C(=O)N3CCOCC3)oc2c1Br 2.58%
O=C(COc1ccc(F)cc1)N(CC1=CCS(=O)(=O)C1)c1ccccc1 4.83%
Cc1ccccc1-c1ccc(Nc2ccc(C(=O)N3CCOCC3)cc2)nn1 16%
CC1CCc2c(sc(NC(=O)c3ccc(Cn4cc(Br)cn4)o3)c2C(N)=O)C1 (stereo not drawn) -5.95%
COC(=O)c1ccc(NC(=O)CSc2nnc(-c3ccncc3)n2C)cc1 4.27%
COc1ccc(Cl)cc1NC(=O)c1oc(C)nc1C -7.77%
CCC/C(O)=C1\C(=O)CC(C)(C)CC1=Nc1ccccc1OC 9.67%
CCCCCOC(=O)NCCOC(=O)Nc1ccc(C(=O)OCC)cc1 1.11%
COc1ccc(-n2c(SCC(=O)NCc3cccs3)nnc2-c2ccoc2C)cc1 1.91%
COc1ccc(C(=O)Nc2c(N)nc(SCC(=O)N3CCC(C)CC3)[nH]c2=O)cc1OC -31.6%
N#Cc1cccc(NC(=O)CCC2CCCC2)c1 -2.16%
CC(C)OC(=O)c1cc(NC(=O)C2C3CCC(O3)C2C(=O)O)cc(C(=O)OC(C)C)c1 (stereo not drawn) -14.5%
Cn1c(SCC(=O)Nc2cccc(NC(=O)c3cccs3)c2)nnc1-c1ccncc1 -18.6%
Cn1c(/C(C#N)=C2/CCCCCN2)nc2ccccc21 -6.22%
Cc1ccccc1CSc1nnc(Cn2c(=O)sc3ccccc32)n1C 4.08%
COc1ccc(NC(=O)CCNC(=O)Cn2ccc3ccccc3c2=O)c(OC)c1 13.2%
CCCN(CCC)C(=O)C1c2ccccc2Oc2ccccc21 -0.445%
CC(C)n1c(NCc2c[nH]c3ccccc23)nc2ccccc21 -7.58%
Cc1nc(C)c(C(=O)Nc2ccc(C)c(F)c2)o1 4.8%
CCOC(=O)c1[nH]c2ccc(C)cc2c1N=C(C)N(C)C -3.15%
CC1OC2C(OC1C)N(S(C)(=O)=O)CCN2S(C)(=O)=O (stereo not drawn) 6.29%
